Screens from PubChem.
The list is not random: actives were taken first. Their share in the collection is about 3.1%.
PTAP TSG101 blk: blocks PTAP/TSG101 interaction to inhibit HIV-1 budding | Fluorescence polarization, FITC-PTAP peptide / Tsg101 binding | AID 493005 | Potency, µM (highest dose often 115 µM), without a hit: top-dose activity change, negative = inhibition, usual class: inhibitors | Q99816 | 340,000 tested, under 10 active; active means well fitted inhibition curve with a large enough effect in the main read-out, with a control signal flat, not every such curve was filed as active; inconclusive means small, poorly fitted or top-dose-only effect, or effect the other way, or a change in a side signal; inactive means no such curve, though single readings can be large or run the other way; further: potency means the concentration at half of the fitted maximal effect; % of control where 0% means no effect
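Fluorescence anisotropy tracks displacement of a FITC-tagged PTAP peptide (50 nM) from the Tsg101 binding domain (10 uM), following a 20 min room-temperature incubation at pH 7.5.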
PLK1 PBD inh: inhibitors of human PLK1 polo-box domain binding. Plk1 PBD binding of FITC phosphopeptide, fluorescence polarization. Potency, µM, for inactives: max response, negative = inhibition, hits mostly inhibitors. actives 2.8% (n = 360,000). AID 720504; further: potency means the concentration at half of the fitted maximal effect; series mostly up to about 57 µM; on the % scale 0 is the no-effect control and ±100 the full control effect; nearly all actives have a fitted effect of over 65% in size
uPA surface inh: blocks generation of uPA at the cell surface; cell surface uPA generation assay, qHTS; Potency, µM (series often up to 38.3 µM), inactives show at the highest dose activity change, negative = inhibition, hits mostly inhibitors; actives 0.31% (n = 330,000); AID 540303; active means well fitted inhibition curve with a large enough effect; inconclusive means small, poorly fitted or top-dose-only effect; inactive means no such curve, though single readings can be large or run the other way; tested in mouse RAW 264.7 cells; further: potency means the concentration at half of the fitted maximal effect; on the % scale 0 is the no-effect control and ±100 the full control effect; nearly all actives have a fitted effect of over 55% in size
TSHR antagonist: human thyrotropin receptor antagonism. activity change, negative = inhibition, % at 11.5 µM. actives 0.2% (n = 330,000). P16473. TSHR-expressing cells, TSH-stimulated cAMP HTRF, 2 h; stronger effect = lower value;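 active means activity change below a set negative limit, meaning inhibition stronger than a set level, cut at about -70% in these data; inconclusive means activity change between two set negative limits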; further: on the % scale 0 is the no-effect control and ±100 the full control effect
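Competitive HTRF cAMP read-out (cryptate anti-cAMP antibody, cAMP-d2; 30 min, room temperature) in freshly harvested TSHR cells. Compounds added before TSH at EC80 (4nM final), followed by 2 hours' incubation at 37 deg C.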
VDR inh: inhibitors of human vitamin D receptor; VDR-SRC2-3 peptide fluorescence polarization, 2 h; actives 0.93% (n = 400,000); AID 504847; Potency, µM, without a hit: max response, negative = inhibition, most hits filed as inhibitors; P11473; further: potency means the concentration at half of the fitted maximal effect; on the % scale 0 is the no-effect control and ±100 the full control effect
Target sequence (P11473 whole entry, looked up): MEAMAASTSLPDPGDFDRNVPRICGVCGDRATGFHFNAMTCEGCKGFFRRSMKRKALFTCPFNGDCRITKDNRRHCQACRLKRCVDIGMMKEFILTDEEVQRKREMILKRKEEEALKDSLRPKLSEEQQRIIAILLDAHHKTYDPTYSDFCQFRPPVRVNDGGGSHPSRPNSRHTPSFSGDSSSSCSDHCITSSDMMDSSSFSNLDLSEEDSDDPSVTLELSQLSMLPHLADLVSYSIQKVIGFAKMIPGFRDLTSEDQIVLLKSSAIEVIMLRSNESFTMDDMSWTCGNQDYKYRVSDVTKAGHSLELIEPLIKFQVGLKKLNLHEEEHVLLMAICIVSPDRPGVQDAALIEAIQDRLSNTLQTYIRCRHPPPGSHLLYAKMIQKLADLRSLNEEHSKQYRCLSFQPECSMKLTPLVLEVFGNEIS
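VDR–SRC2-3 interaction, FP format. Cmpds 23 nl via pintool, brief spin, 2 h ambient incubation.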
Active calls of the source: *; ? = inconclusive; nt = no result shown. Unless noted, the call rests on the fitted dose curve; in most records, active means well fitted curve in the direction sought with a large enough effect; inconclusive means small, poorly fitted or top-dose-only effect, or another doubt; inactive means no such curve, though single readings can be large; an effect the other way counts as inactive or inconclusive.

SMILES	PTAP TSG101 blk	PLK1 PBD inh	uPA surface inh	TSHR antagonist	VDR inh
Cc1c(C)n(CC(O)CNc2ccccc2)c2ccccc12 (stereo not drawn)	2%	7%	10%	-6	-16%
CCc1nn(CCCC(=O)NCc2ccc(OC(C)C)cc2)c(=O)c2cc3occc3n12	-7%	-22%	-12%	-4	15%
Cc1ccc(NC(=O)c2cc(N3C(=O)CCC3=O)ccc2N2CCOCC2)cc1	0%	-3%	nt	6	0%
NC(=O)c1cc2ccccc2o/c1=N/NC(=O)c1cccc(Cl)c1	-5%	-3%	11%	-79*	23%
Cc1c(Cl)cccc1NC(=O)CSc1ncc2c(n1)-c1ccccc1N(C)S2(=O)=O	nt	nt	nt	nt	1%
Cc1ccc(NC(=S)Nc2cccc3cnccc23)c(C)c1	-1%	?	-3%	-8	-2%
O=C(CN1C(=O)c2ccccc2C1=O)Nc1ccc(Cl)cn1	-1%	27µM*	5%	16	-1%
CCCCN(CC)C(=O)Cn1cc2c(n1)-c1c(oc(C(=O)N3CCCC3)c1C)CC2	nt	nt	nt	nt	3%
Cn1c(/C(C#N)=C/c2cccc(O)c2)nc2ccccc21	-3%	27µM*	-11%	8	79µM*
CCOC(=O)/C=C/CCCC=O	nt	nt	nt	nt	6%
Cc1ccccc1S(=O)(=O)Cc1ccc(C(=O)NCc2ccccc2)o1	-11%	-14%	-1%	6	-19%
c1coc(CNc2ncnc3c2[nH]c2ccccc23)c1	nt	nt	nt	nt	2%
CCCCC1Cc2[nH][nH]c(=O)c2C(c2ccc(F)cc2)O1 (stereo not drawn)	nt	8.4µM*	nt	nt	nt
CC(C)=CC(=O)Oc1ccc(C(=O)N(C)c2ccccc2I)cc1	nt	nt	nt	nt	-22%
O=C(N/N=C/c1cccc2cccnc12)c1ccccc1O	-8%	2%	5µM*	-4	-18%
CC(C)Cc1nnc(NC(=O)CS(=O)(=O)Cc2ccccc2)s1	-1%	24µM*	0%	16	-6%
COc1cccc(/C=C/C(=O)OCC(=O)NCCC2=CCCCC2)c1	-3%	8.4µM*	-1%	-4	?
CCOc1cc(/C=C/C(=O)O)ccc1OCCO	-7%	27µM*	-4%	-7	?
O=C(COC(=O)c1ccc(O)cc1)Nc1cccc(S(=O)(=O)NC2=NCCCCC2)c1	-7%	-4%	5%	-3	1%
COc1cccc(-c2noc(COc3ccccc3Cl)n2)c1	nt	nt	nt	nt	10%
O=C(CSc1ncn[nH]1)Nc1cc(S(=O)(=O)N2CCCC2)ccc1Cl	-2%	30µM*	1%	2	-2%
O=C(O)c1c2ccccc2cc2ccccc12	nt	nt	nt	nt	-11%
COc1cc(CCc2ccccc2)c(C(=O)O)c(O)c1C/C=C(/C)CCC=C(C)C	-21%	24µM*	-2%	?	5%
Cc1nc(-c2ccccc2)sc1-c1ccc(SCC(=O)NCc2ccccc2Cl)nn1	nt	nt	nt	nt	9%
CCOc1ccc(Nc2nc3cc(S(=O)(=O)N(CC)CC)ccc3o2)cc1	-3%	5.3µM*	-14%	-14	79µM*
SMILES	PTAP TSG101 blk	PLK1 PBD inh	uPA surface inh	TSHR antagonist	VDR inh
COc1ccc2c(c1)-c1c(sn(-c3ccccc3)c1=S)C(C)(C)N2	1%	-6%	-3%	10	6%
CCCCC(NC(=O)c1ccc(C#N)cc1)C(=O)NCCC (stereo not drawn)	nt	-19%	11%	-5	-5%
CCOc1ccc(CNC(=O)CCCn2nc(CC)n3c(cc4occc43)c2=O)cc1	-7%	-6%	?	-110*	-8%
Cc1cccnc1NC(=O)Cn1nc([N+](=O)[O-])cc1C	-5%	1%	-1%	8	1%
COc1ccc(-c2noc(-c3ccc(N4CCN(c5ccc(OC)cc5)CC4)c([N+](=O)[O-])c3)n2)cc1	nt	nt	nt	nt	9%
Cc1ccc(CNC(=O)CO/N=C/c2ccc3c(c2)OCO3)cc1	-8%	27µM*	-3%	5	-20%
